Source: PubChem
ELG1 genotox = induces genotoxicity in HEK293T cells with luciferase-tagged ELG1. HEK293T ELG1-luciferase reporter, luminescence, 16 h. Potency, µM (titrated, usually from 46 µM), inactives show at the top dose activity change, positive = activation, hits mostly activators. hit rate 1.3% among 330,000. AID 504466; also: % of control where 0% means no effect; nearly all actives have a fitted effect of over 60% in size
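Genotoxic stress is detected as increased luminescence from luciferase-tagged ELG1 in HEK293T cells, measured with ONE-Glo after a 16 hr treatment at 37 °C.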
Rab9 promoter act = activators of Rab9 promoter | hit rate 2.8% among 320,000 | Huh7 Rab9 promoter-luciferase reporter, luminescence, 24 h | Potency, µM (titrated, usually from 9.22 µM), for the others: at the top dose activation, negative = inhibition, hits mostly activators; also: % of control where 0% means no effect; nearly all actives have a fitted effect of over 60% in size
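Steps: seed 1500 Huh7 Rab9-luc cells per well, rest 2 h at 37 °C; add compound in DMSO; incubate 24 h; add luciferase reagent, 10 min ambient; read luminescence.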
NPC1 prom act = activators of NPC1 promoter; Huh7 NPC1 promoter luciferase reporter, 24 h; Potency, µM (titrated, usually from 9.22 µM), without a hit: at the highest dose activation, actives largely listed as activators; hit rate 2.4% among 320,000; AID 485313; also: % of control where 0% means no effect; nearly all actives have a fitted effect of over 60% in size
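Luciferase expression driven by the NPC1 promoter was measured in stably transfected Huh7 cells after a 24 h compound incubation, using a luciferase reagent and a luminescence read.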
FLuc modulator = counter-screen for miR-21 project: firefly luciferase inhibitors or activators; purified FLuc, Km substrates, luminescence inhibition; Potency, µM (highest dose often 57.5 µM), without a hit: at the highest dose activity change, negative = inhibition, most hits filed as inhibitors; hit rate 6.9% among 360,000; AID 588342;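 also: plate controls were vehicle for no effect and reference inhibitor for full effect; nearly all actives have a fitted effect of over 55% in size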
Target sequence (P08659 whole entry, looked up): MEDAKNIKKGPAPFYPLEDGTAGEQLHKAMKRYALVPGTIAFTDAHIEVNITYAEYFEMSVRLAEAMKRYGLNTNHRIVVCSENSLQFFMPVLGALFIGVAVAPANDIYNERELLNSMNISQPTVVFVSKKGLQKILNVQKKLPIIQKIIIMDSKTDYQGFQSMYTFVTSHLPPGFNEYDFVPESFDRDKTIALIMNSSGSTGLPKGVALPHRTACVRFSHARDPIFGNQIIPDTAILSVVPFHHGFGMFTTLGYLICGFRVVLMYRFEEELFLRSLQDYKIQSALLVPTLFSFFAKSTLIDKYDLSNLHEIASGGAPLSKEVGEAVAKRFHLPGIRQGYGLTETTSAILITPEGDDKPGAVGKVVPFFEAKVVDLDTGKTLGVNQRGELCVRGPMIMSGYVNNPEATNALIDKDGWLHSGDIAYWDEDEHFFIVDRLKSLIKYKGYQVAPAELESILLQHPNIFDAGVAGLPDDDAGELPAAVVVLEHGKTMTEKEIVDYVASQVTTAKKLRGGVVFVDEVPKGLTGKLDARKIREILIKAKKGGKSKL
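Purified P. pyralis luciferase (10nM final) with 10uM D-luciferin and 10uM ATP (Km levels) in 50mM Tris acetate pH 7.5, 10mM Mg acetate, 0.01% Tween-20, 0.05% BSA; qHTS 6-point titration, ~60 µM downward; luminescence read.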
p53 reactivation = re-activators of mutant p53; hit rate 0.063% among 320,000; Potency, µM (series often up to 92.2 µM), for inactives: at the top dose activity change, positive = activation, actives largely listed as activators; H1299 p53-A138V BP100-luciferase reporter, luminescence, 24 h; AID 504706; also: % of control where 0% means no effect; nearly all actives have a fitted effect of over 45% in size
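H1299 (p53-null), stable ts p53-A138V + BP100-Luc; 1000 cells/well, Opti-MEM/10% FBS; cpd 4 pt, 1:5; 24 h, 37 deg C, 5% CO2; detection reagent 10 min RT; luminescence.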
SMN2 splice up = enhancers of SMN2 splice variant expression; HEK293 SMN2-luciferase splicing reporter, luminescence, 30-36 h; Potency, µM (series often up to 46.1 µM), for the others: at the top dose activity change, positive = activation, actives largely listed as activators; hit rate 2.8% among 210,000; AID 1458; also: % of control where 0% means no effect; nearly all actives have a fitted effect of over 55% in size
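HEK293 cells carry an SMN2 minigene-luciferase reporter in which exon 7 inclusion puts luciferase in frame. Cells were seeded at 2000 cells/well, attached for 10-12 hours, then exposed to compounds for 30-36 hours at 37C before ONE-Glo luminescence.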
The depositor's hits bear a star. Only some compounds are listed: those with a hit (about 7.4% of all), similar ones and a draw of the others. Calls follow the shape of the dose curve; as a rule, active = well fitted curve in the direction sought with a large enough effect; inconclusive = small, poorly fitted or top-dose-only effect, or another doubt; inactive = no such curve, though single readings can be large; an effect the other way counts as inactive or inconclusive. Potency is read from the fitted curve at half-maximal effect.

Results for Cc1ccc(-c2nnc(Nc3ccc4c(c3)OCO4)c3ccccc23)cc1S(=O)(=O)NC(C)C ?
ELG1 genotox: -6%; Rab9 promoter act: -1%; NPC1 prom act: 1%; FLuc modulator: 5.4µM*; p53 reactivation: -9%; SMN2 splice up: 1%

Results for CCOc1ccc(NC(=O)C(C)Sc2nc3ncccc3o2)cc1 (centres undefined) ?
FLuc modulator: -9%

How did O=C(N/N=C/c1cccc([N+](=O)[O-])c1)c1cc[n+](CCO)cc1 do in these assays?
ELG1 genotox: -1%; Rab9 promoter act: 9%; NPC1 prom act: 2%; FLuc modulator: 0%

Results for CC(=O)/C=C/c1ccc2ccccc2n1 ?
ELG1 genotox: inconclusive; Rab9 promoter act: -5%; NPC1 prom act: -27%; FLuc modulator: inconclusive; p53 reactivation: -11%; SMN2 splice up: -35%

What do the screens show for `Cc1ccc(NNS(=O)(=O)c2ccc(C)cc2)cc1`?
ELG1 genotox: 2%; Rab9 promoter act: -1%; NPC1 prom act: 1%; FLuc modulator: 21µM*; p53 reactivation: 2%; SMN2 splice up: -13%

Results for COc1ccc(OCC(=O)N2CCN(C(=O)c3cccc(OC)c3)CC2)cc1 ?
FLuc modulator: inconclusive; SMN2 splice up: -14%

How did Cc1c(Cl)cccc1NC(=O)N1CCN(Cc2cc(=O)n3nc(-c4ccccc4F)sc3n2)CC1 do in these assays?
FLuc modulator: 0%

How did CC(=O)Nc1nnc(SCc2cc(=O)c3cc(C)ccc3[nH]2)s1 do in these assays?
FLuc modulator: -10%

What do the screens show for `Cc1ccc(C(=O)NCC(=O)OCC(=O)c2ccc3c(c2)OCCO3)cc1C`?
ELG1 genotox: 12%; Rab9 promoter act: 8%; NPC1 prom act: 7%; FLuc modulator: 21µM*; p53 reactivation: 8%; SMN2 splice up: -6%

Results for CCOC(=O)c1cnc(SCC(=O)c2ccc(C)cc2)nc1N ?
ELG1 genotox: 6%; Rab9 promoter act: 11%; NPC1 prom act: -4%; FLuc modulator: 1%; p53 reactivation: 4%; SMN2 splice up: 14%

Results for CC1=NN(c2ccccc2)C(=O)/C1=C\C=C\c1ccccc1 ?
ELG1 genotox: -15%; Rab9 promoter act: -1%; NPC1 prom act: -4%; FLuc modulator: 17µM*; p53 reactivation: -12%

What do the screens show for `Cc1ccc(-n2nc3ccc(NC(=O)c4ccco4)cc3n2)cc1`?
ELG1 genotox: 15µM*; Rab9 promoter act: inconclusive; NPC1 prom act: 19%; FLuc modulator: 9.5µM*; p53 reactivation: 25%; SMN2 splice up: 1%

Results for Cc1ccc2cccc(NC(=O)c3ccc(-c4ccc(Cl)cc4Cl)o3)c2n1 ?
FLuc modulator: -2%; SMN2 splice up: 11%

Results for COCCn1c(C)cc(C(=O)COC(=O)CCc2ccc(S(=O)(=O)N3CCOCC3)cc2)c1C ?
ELG1 genotox: -1%; Rab9 promoter act: 7%; NPC1 prom act: 3%; FLuc modulator: 15µM*; p53 reactivation: 7%; SMN2 splice up: -1%

How did O=C(COc1ccccc1[N+](=O)[O-])Nc1ccc(-c2nc3ccccc3s2)cc1 do in these assays?
FLuc modulator: -3%

Results for CC(C)(C)C(=O)Nc1cccc(C(=O)Nc2cc(C(=O)O)cc(C(=O)O)c2)c1 ?
ELG1 genotox: -1%; Rab9 promoter act: 3%; NPC1 prom act: -2%; FLuc modulator: 5%; p53 reactivation: -2%; SMN2 splice up: 11%

How did Cc1cccc(C(=O)Nc2cccc(C(=O)Nc3cc(C)ccn3)c2)c1 do in these assays?
ELG1 genotox: -6%; Rab9 promoter act: 20%; NPC1 prom act: 10%; FLuc modulator: 27µM*
